# Results reported in PubChem BioAssay AID463173 (ICCB-Longwood Screening Facility, Harvard Medical School, 2010).
# Among all 52,000 compounds or so, about 1,700 (3.3%) were called active. What follows is part of a selection rich in actives, with near analogues and random picks from the rest. A number with no mark means an inactive call. Cut-off read from the data, not from the text of the source: active = survival mostly below about 52% (no sharp cut-off); inactive = mostly above about 56%.
# System: Wild type
# Test: growth inhibition of S. aureus wild type versus tarO mutant, primary screen, teichoic acid synthesis inhibitors, RN4220, OD600 (AID 463173)
# Details: S. aureus RN4220 wild type/DeltatarO growth, OD600, 18 h, hits give low values, screened at 18.75 µg/mL (by protocol)
row,Compound,survival
1,Cc1ccc(CSc2cn(CC(=O)N3CCCCC3)c3ccccc23)cc1,90%
2,CCOC(=O)C1CCN(C(=O)c2ccc3c(c2)N=C(CC)c2cc(C)ccc2S3)CC1,29%
3,Cc1ccc(N(C)C(=O)Cn2cc(S(=O)(=O)N3CCCC3)c(S(=O)(=O)N3CCCC3)c2)cc1,73%
4,CC1CCN(C(c2ccccc2)c2sc3nc(-c4ccco4)nn3c2O)CC1 (configuration not stated),68%
5,CCC(=O)N1CCc2cc(Br)cc(S(=O)(=O)N3CCC(C(=O)Nc4ccccc4CC)CC3)c21,89%
6,COC(=O)C1(C)NC(c2ccccc2C)C2C(=O)N(C)C(=O)C21 (configuration not stated),98%
7,COc1ccc(NC(=O)C(Cc2ccccc2)n2cccc2)c(OC)c1 (configuration not stated),78%
8,CC(=O)c1cc2c(cc1N/C(=N/S(=O)(=O)c1ccc(C)cc1)c1ccc(Cl)cc1)OCO2,10% (active)
9,Cc1cn(C)c(CC(=O)NCc2ccccc2)c1C(=O)O,80%
10,O=C(C1CCN(c2nc3ccccc3[nH]2)CC1)N1CCN(c2cccc(Cl)c2)CC1,0% (active)
11,CCOC(=O)c1cnc2ccc(OC)cc2c1Nc1cccc(C(C)=O)c1,2% (active)
12,COc1ccc(OCc2nc3ccccc3n2C(C)c2ccccc2)cc1 (configuration not stated),-2% (active)
13,CSc1nc2ccc(S(=O)(=O)N3CCCCC3)cc2s1,105%
14,COc1ccc(N2CCN(C(CNC(=O)C(=O)NCCc3ccccc3)c3cccnc3)CC2)cc1 (configuration not stated),84%
15,O=C(CSc1ccc(-c2ccc(F)cc2)nn1)N1CCOCC1,112%
16,Cc1c(Cl)cccc1-c1ccc(C(=O)Nc2ccc(F)cc2)o1,-1% (active)
17,Cc1nc2nc(SCC(=O)NCCc3ccc(Cl)cc3)nn2c(C)c1Cc1c(F)cccc1Cl,-2% (active)
18,Cc1cccc(Nc2nnc(-c3ccc(C)c(S(=O)(=O)N4CCN(C)CC4)c3)c3ccccc23)c1,147%
19,O=C(Nc1ccccc1C(=O)NCc1ccccc1)c1ccco1,112%

row,Compound,survival
1,Cc1ccccc1NS(=O)(=O)c1ccc2[nH]cc(C(=O)N3CCCCC3)c(=O)c2c1,68%
2,COc1ccc(Cn2c(CO)cnc2SCC(=O)NCc2ccco2)cc1,-6% (active)
3,O=C1CS(=O)(=O)C2(C(=O)N(Cc3ccccc3)c3ccccc32)N1c1ccccc1 (configuration not stated),132%
4,O=C(CSc1nnc(-c2cccc(F)c2)o1)N1c2ccccc2Sc2ccccc21,103%
5,O=C(Nc1ccc(F)c(F)c1)C1CCCN1S(=O)(=O)c1cccc2nsnc12 (configuration not stated),77%
6,CCOc1ccc(C(=O)CSc2nc3cc(C(=O)NC4CCCC4)ccc3c(=O)n2CC2CCCO2)cc1 (configuration not stated),0% (active)
7,O=C(CSc1nccn1Cc1ccc(Cl)cc1)Nc1nc2ccccc2s1,0% (active)
8,COc1ccc(C(=O)Nc2nc3ccccc3n2CCOc2ccc(Cl)cc2)cc1,4% (active)
9,CCc1ccc(-c2nc(CS(=O)CC(=O)NCc3ccc(F)cc3)c(C)o2)cc1 (configuration not stated),73%
10,CCOC(=O)c1c(-c2ccccc2)csc1NC(=O)c1nc(SCC)ncc1Cl,97%
11,O=C(Nc1cccc(C(=O)N2CCCCC2)c1)c1nsc2ccccc12,65%
12,CCN(C(=O)C1CCC(CNS(=O)(=O)c2cccc3nsnc23)CC1)c1cccc(C)c1 (configuration not stated),86%
13,COc1ccccc1OC(C)C(=O)NCC1(N2CCOCC2)CCCCC1 (configuration not stated),87%
14,Cc1cccc(-n2c(-c3ccco3)nc3c(cnn3-c3ccccc3C)c2=O)c1,132%
15,CS(=O)(=O)c1ccc(-c2nn[nH]n2)cc1,103%
16,COc1ccc(C(=O)Oc2ccc(C(c3c(C)[nH][nH]c3=O)c3c(C)[nH][nH]c3=O)cc2OC)cc1,73%
17,COc1cccc(OCc2nc3ccccc3n2CCOc2ccccc2C)c1,55%
18,COc1ccc(CNC(=O)CSc2nc(-c3ccc(OC)c(OC)c3)cc(C(F)(F)F)n2)cc1,83%
19,CCn1c(=O)c2sccc2n2c(CCCC(=O)N3CCN(c4ccc(OC)cc4)CC3)nnc12,96%

row,Compound,survival
1,CCOC(=O)c1cc(-c2ccc(OC)cc2)nn1Cc1ccccc1,10% (active)
2,CCOc1ccc(-c2nc(CSCC(=O)NCc3ccc(C)cc3)c(C)o2)cc1,73%
3,CCN(C(=O)CSc1nc2ccccc2nc1Cc1ccc(F)cc1)c1cccc(C)c1,88%
4,Cc1ccc(-c2nnn(CC(=O)N(CC(=O)NCCC(C)C)c3ccc(F)cc3)n2)cc1,84%
5,CC(C)c1ccc(NS(=O)(=O)c2ccc3[nH]cc(C(=O)NC4CCCCC4)c(=O)c3c2)cc1,13%
6,CC(C)c1cc2cc(/C=C/C(=O)O)c(O)cc2o1,39%
7,CC1Cc2cc(S(=O)(=O)CCC(=O)NCc3ccccc3Cl)ccc2N1C(=O)C1CC1 (configuration not stated),72%
8,Cc1ccc(-c2csc(=Nc3ccccc3)n2CCCO)cc1,-7% (active)
9,CCc1ccc2ncc3c(-c4ccc(C)cc4)nn(CC(=O)NCc4ccccc4)c3c2c1,65%
10,COc1ccc2c(c1)c1c(c(=O)n(-c3ccc(F)c(Cl)c3)c(=O)n1Cc1cccc(C)c1)n2C,71%
11,Cc1cc2c(cc1S(=O)(=O)N(C)CC(=O)Nc1ccc(C#N)cc1)OCC(=O)N2,64%
12,CCN(CC)c1nc(-c2ccccc2)nc2ccccc12,108%
13,CCc1ccc(C(=O)CC2(O)C(=O)N(Cc3ccc(C)cc3)c3ccccc32)cc1 (configuration not stated),48%
14,CCOC(=O)c1ccc(CN(Cc2ccc(Br)cc2)S(=O)(=O)c2cccc(C(F)(F)F)c2)cc1,72%
15,COc1ccc(-c2cc(-c3ccccc3)nc(SCC(=O)Nc3ccccc3C)c2C#N)cc1,70%
16,Cc1ccc(C(=O)Nc2ccc3c(c2)N(C)C(=O)c2ccccc2S3)cc1F,72%
17,COc1ccc(CCNC(=O)c2cc(-c3ccc(C)cc3)nc3n[nH]c(-c4ccc(F)cc4)c23)cc1OC,136%
18,CCOC(=O)c1c(SCC(=O)Nc2nc3ccc(C)cc3s2)nc(=O)[nH]c1C,81%
19,Cc1ccc(-n2ncc3c(N(CC(C)C)CC(C)C)ncnc32)c(C)c1,71%
